From PubChem BioAssay AID1220 (Sanford-Burnham Center for Chemical Genomics, 2008) come the findings set out here.

Each structure is given as a SMILES string. The whole screen tested about 190,000 compounds, of which about 1,300 (0.68%) were called active. This is one part of a sample in which actives are shown more often than they occur. Cut-off read from the data, not from the text of the source: active = inhibition above about 50%; inactive = the rest.

Sequence of Mannose-6-phosphate isomerase (Homo sapiens) (P34949 whole entry, looked up): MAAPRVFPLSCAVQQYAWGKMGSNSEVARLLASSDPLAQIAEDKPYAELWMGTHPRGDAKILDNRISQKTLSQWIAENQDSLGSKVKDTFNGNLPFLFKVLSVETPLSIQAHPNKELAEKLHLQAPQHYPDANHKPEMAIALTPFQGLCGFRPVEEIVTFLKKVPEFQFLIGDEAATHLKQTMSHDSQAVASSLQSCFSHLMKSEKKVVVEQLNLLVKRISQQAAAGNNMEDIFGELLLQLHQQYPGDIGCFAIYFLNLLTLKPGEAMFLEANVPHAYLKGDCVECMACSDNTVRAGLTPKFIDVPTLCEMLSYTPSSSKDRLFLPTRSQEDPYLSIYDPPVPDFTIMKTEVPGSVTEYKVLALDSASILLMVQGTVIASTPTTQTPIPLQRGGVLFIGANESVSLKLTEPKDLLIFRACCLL

This experiment concerns the target Mannose-6-phosphate isomerase (Homo sapiens) (UniProt P34949). Put plainly: MPI inhibition at elevated mannose 6-phosphate – biochemical, fluorescence intensity, high mannose 6-phosphate, primary screen (AID 1220). Conditions: recombinant PMI enzyme, coupled fluorescence intensity; at 20 µM; active compounds read high.
In the case of `COc1cc(/C=C(\C#N)c2nc3ccccc3[nH]2)cc(Br)c1OCc1ccccc1`, the inhibition was -16.7% (inactive). Consider `CCC(=O)Nc1cccc2cccnc12`, for which the inhibition was 1.3% (inactive). As for `S=C(Nc1cccc2ccccc12)NC1CCCCC1`, the inhibition is 48.3% (inactive).

For `CCOC(=O)/C(C#N)=C\c1ccc(OC)c(OC)c1`, the inhibition is -3.6% (inactive). For `O=C(Nc1cccc(S(=O)(=O)Nc2ccccc2Cl)c1)c1ccc(Cl)nc1` the value was 7.3% (inactive). On to `Cc1ccccc1NC(=S)N1CCN(C(=O)c2ccco2)CC1`, for which the inhibition is 5.1% (inactive). Regarding `CC1=C(C)C(=O)C(N2CCOCC2)=CC1=O`, the inhibition is -17.5% (inactive). On to `CN1C(=S)SC(N(O)C(=O)Nc2ccc(Cl)c(Cl)c2)C1(C)C` (configuration not stated), for which the inhibition is 12.6% (inactive). For the compound `CC(CC(C)C(=O)Nc1ccccc1C(C)(C)C)C(=O)O` (configuration not stated), the inhibition is -12.3% (inactive). To `Cc1cc(C)c(S(=O)(=O)Cc2ccccc2)c(=O)[nH]1` belongs -13% (inactive).

On to `CCOc1ccccc1N1CCN(CC(=O)Nc2nnc(CC)s2)CC1`, for which the inhibition was -13% (inactive). With `O=C1CC(N2CCN(Cc3ccc4c(c3)OCO4)CC2)C(=O)N1CCc1ccccc1` (configuration not stated), the inhibition was 4.8% (inactive).

On to `COC(=O)COc1ccc(S(=O)(=O)N2CCN(c3ccccc3)CC2)cc1`, for which the inhibition was -8.3% (inactive). On to `CCOC(=O)Cc1csc(NC(=O)NC2(C(F)(F)F)Oc3ccc(Cl)cc3O2)n1` (configuration not stated), for which the inhibition was 47.9% (inactive). As for `Cc1ccc(C)c(CN2CCNC2=O)c1`, the inhibition is -0.9% (inactive).

In the case of `NS(=O)(=O)c1ccc(NC(=S)NCc2ccc3c(c2)OCO3)cc1`, the inhibition was 17.1% (inactive). With `CCOC(=O)c1c(NC(=O)c2c(C(=O)O)cccc2[N+](=O)[O-])sc(C)c1C`, the inhibition was 8.7% (inactive). As for `N#Cc1c(NCCN)nc(NCc2ccccc2)c2c1CCN(Cc1ccccc1)C2`, the inhibition was 52.6% (active). To `CN1CCN(Cc2c(O)ccc3cc(Br)ccc23)CC1` belongs 64.6% (active); to `O=S(=O)(NCc1ccc2c(c1)OCO2)c1cccc(S(=O)(=O)N2CCOCC2)c1`, 52.5% (active); to `CCOC(=O)CSc1nc(C)c2cc(C)c(C)cc2n1`, 1.6% (inactive). With `CCCNC(=O)Nc1cc(OCC)c(N2CCOCC2)cc1OCC`, the inhibition is 58.7% (active). `COc1ccc(C(=O)CCN2CCN(c3ccccc3F)CC2)cc1`: the inhibition is 17.7% (inactive). With `CC(=O)NC(CCS(C)(=O)=O)C(=O)Nc1ccccc1C` (configuration not stated), the inhibition was 3.2% (inactive).

Take `CCC(=O)Nc1c(C#N)c2nc3ccccc3nc2n1C1CCCCC1`: the inhibition is 17.4% (inactive). As to `COC(=O)C1Sc2[nH]c(=O)sc2C2c3ccccc3OC(=O)C12` (configuration not stated), the inhibition is 29.7% (inactive). To `Cc1c(NC(=O)CN2CCN(c3ccccc3)CC2)c(=O)n(-c2ccccc2)n1C` belongs -8.2% (inactive).
